Some test systems named below: EKVX NSCLC; SN12C renal; UO-31 renal; TK-10 renal; CAKI-1 renal; A498 renal; CCRF-CEM leukemia; MOLT-4 leukemia; ACHN renal.
What all share (test): NCI-60 one-dose screen, 48 h (100 = growth as untreated, 0 = no growth, -100 = all killed)
Holding throughout (settings): 10 µM unless noted

Each structure is given as a SMILES string. About 83,000 compounds went through this panel and 20% of them were active in at least one assay; those are over-represented in the sample as a whole.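 In brief: 96-well plates, 48 h treatment, single concentration, percent growth endpoint.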 Unmarked numbers belong to inactive results. The source made the active and inactive calls. The calls were made as follows: active = growth percent below 10; inactive = the rest.

Regarding `COc1cc2c(cc1-c1c(C)noc1C)ncc1nc(CN3CCOCC3)n([C@H](C)COC(F)F)c12`, the growth in the experiment with EKVX NSCLC is 49.6%; in the experiment with SN12C renal, 56.7%; in the experiment with UO-31 renal, 14.1%; with TK-10 renal, 2.77% (active); with CAKI-1 renal, 35.1%; in the experiment on A498 renal, -7% (active). For the same molecule, the growth in the experiment with CCRF-CEM leukemia is 44%; with MOLT-4 leukemia it was 59.5%.

Take `COc1cc(Cc2cc(-c3ccccc3)nn(Cc3ccccc3)c2=O)cc(OC)c1OC`: the growth in the experiment on SN12C renal is 40.9%; with UO-31 renal, 21.6%; in the experiment with TK-10 renal, 45.2%; in the experiment on ACHN renal, 27.9%; with CAKI-1 renal it was 44.4%; with A498 renal it was 51.1%. Besides, the growth in the experiment with CCRF-CEM leukemia was 34.8%; in the experiment with MOLT-4 leukemia, 5.01% (active).

`C[N+]1=C(/C=C/c2ccccc2Cl)C(C)(C)c2ccccc21`: the growth with EKVX NSCLC is 96.9%; in the experiment with SN12C renal, 103%; in the experiment on UO-31 renal, 71.5%; with TK-10 renal, 114%; with ACHN renal, 110%; with CAKI-1 renal it was 89%. The growth with A498 renal was 87.1%; in the experiment with CCRF-CEM leukemia, 47.1%; in the experiment on MOLT-4 leukemia it was 70.3%.

Take `Cc1ccc(-c2csc(NC(=O)CSc3nc(N)cc(N)n3)n2)cc1`: the growth with EKVX NSCLC is 46.4%; in the experiment with SN12C renal it was 82.9%; with UO-31 renal it was 64.1%; in the experiment on TK-10 renal, 78.9%; in the experiment on ACHN renal, 65.8%; with CAKI-1 renal, 79%. Besides, the growth is 66.3% in the experiment on A498 renal, 50% in the experiment on CCRF-CEM leukemia and 44.4% in the experiment on MOLT-4 leukemia.

For `COc1cc(C[C@H]2COc3cc(O)cc(O)c3C2=O)ccc1O`, the growth in the experiment with EKVX NSCLC was 74.3%; in the experiment with SN12C renal, 40.9%; with UO-31 renal, 48.8%; in the experiment with TK-10 renal it was 58.7%; in the experiment with ACHN renal, 41.7%; in the experiment on CAKI-1 renal, 35.8%. Also, the growth is 90.4% in the experiment on A498 renal, 11.4% in the experiment on CCRF-CEM leukemia and 29.3% in the experiment on MOLT-4 leukemia.

Regarding `CCN1CCN(CCNc2nccc(-c3c(-c4ccc(F)c(O)c4)nc4occn34)n2)S1(=O)=O`, the growth was 47.9% in the experiment with EKVX NSCLC; 33.9% with SN12C renal; 4.38% (active) in the experiment on UO-31 renal; 16.5% in the experiment with ACHN renal; 18.5% in the experiment with CAKI-1 renal; 49.1% in the experiment with A498 renal. Moreover, the growth in the experiment on CCRF-CEM leukemia was 9.35% (active); in the experiment on MOLT-4 leukemia, -9.69% (active).

Regarding `O=C(O)CC(C(=O)O)/C(=C\c1ccccc1)c1ccccc1` (stereo unspecified), the growth in the experiment on EKVX NSCLC is 110%; in the experiment on SN12C renal it was 104%; in the experiment on UO-31 renal, 89.1%; in the experiment with TK-10 renal it was 108%; in the experiment on ACHN renal, 104%; in the experiment on CAKI-1 renal, 103%. The growth in the experiment with A498 renal is 93%; in the experiment with CCRF-CEM leukemia it was 94.6%; in the experiment with MOLT-4 leukemia it was 98.9%.

Turning to `Cc1nc2ccccc2c(/C=C/c2ccc(F)cc2)c1C(=O)/C=C/c1ccccc1`, the growth in the experiment on EKVX NSCLC was 38.2%; with SN12C renal, 22.2%; in the experiment on UO-31 renal, 27.4%; in the experiment on TK-10 renal it was 23.2%; in the experiment on ACHN renal it was 11.6%; with CAKI-1 renal, 24.7%. In addition, the growth was 55.5% with A498 renal, 7.91% (active) in the experiment on CCRF-CEM leukemia and 4.66% (active) in the experiment with MOLT-4 leukemia.

For the molecule `COc1ccc(NC(=O)c2ccc(Nc3ncnc4c3cnn4-c3cccc(F)c3)cc2)cc1`, the growth with SN12C renal is 95.7%; with UO-31 renal, 88.6%; with TK-10 renal, 103%; in the experiment with ACHN renal it was 99.6%; in the experiment on CAKI-1 renal, 90.8%; in the experiment on A498 renal, 57.3%. The growth with CCRF-CEM leukemia is 97.2%; in the experiment on MOLT-4 leukemia, 100%.

As for `Cc1cccc(NC(=O)Cn2cc(CN3CCN(c4ccnc5cc(Cl)ccc45)CC3)nn2)c1`, the growth in the experiment with SN12C renal is 93.8%; in the experiment on UO-31 renal it was 65.7%; in the experiment on TK-10 renal, 102%; in the experiment with ACHN renal, 82.9%; with CAKI-1 renal it was 72.7%; in the experiment with A498 renal it was 84.3%. In addition, the growth is -32.9% (active) in the experiment on CCRF-CEM leukemia and 5.76% (active) with MOLT-4 leukemia.

With `O=C(/C=C/c1ccco1)Nc1ncc(Cc2cc(Cl)ccc2Cl)s1`, the growth in the experiment with EKVX NSCLC is 34.2%; in the experiment on SN12C renal, 29.6%; in the experiment with UO-31 renal it was 36.6%; with TK-10 renal, 51.5%; with ACHN renal, 35.7%; in the experiment on CAKI-1 renal, 36.5%. The growth in the experiment on A498 renal is 10.3%; with CCRF-CEM leukemia, 17.3%; in the experiment with MOLT-4 leukemia it was 14%.

For the molecule `CC(C)Cc1nc(Nc2ccccc2)[nH]c(=O)c1C#N`, the growth in the experiment with EKVX NSCLC was 59.4%; with SN12C renal, 52.8%; in the experiment on UO-31 renal, 14%; with TK-10 renal, 82%; in the experiment with ACHN renal, 57.5%; with CAKI-1 renal, 50.9%. Moreover, the growth in the experiment with A498 renal was 19.4%; in the experiment with CCRF-CEM leukemia it was 60.2%; in the experiment on MOLT-4 leukemia, 61.6%.

`C#CCOc1ccc2nc(CCl)c(Cl)c(Nc3cccc(C(F)(F)F)c3)c2c1`: the growth was 91.1% in the experiment on EKVX NSCLC; 68.6% in the experiment with SN12C renal; 51.8% in the experiment on UO-31 renal; 89.8% with TK-10 renal; 52.1% with ACHN renal; 77% with CAKI-1 renal. Moreover, the growth in the experiment on A498 renal is 104%; in the experiment on CCRF-CEM leukemia, 20.9%; in the experiment with MOLT-4 leukemia it was 29.5%.

As to `CCN1C(=O)N(CC)C2C1NN=c1s/c(=C\c3ccc(OC)cc3)c(=O)n12` (stereo unspecified), the growth in the experiment with EKVX NSCLC is 51.9%; with SN12C renal, 24.9%; in the experiment on UO-31 renal it was 39.3%; in the experiment on TK-10 renal, 66.2%; in the experiment on ACHN renal, 28.5%; in the experiment with CAKI-1 renal it was 25.5%. For the same molecule, the growth is 11.8% in the experiment with A498 renal, 9.06% (active) in the experiment with CCRF-CEM leukemia and 14% in the experiment on MOLT-4 leukemia.

On to `COc1cc(/C=C/C(=O)N2CCN(C(=O)c3cc(OC)c(OC)c(OC)c3)CC2)ccc1OCCCOc1cc2c(cc1OC)C(=O)N1CCC[C@H]1C=N2`, for which the growth is 8% (active) in the experiment with EKVX NSCLC; 13.9% with SN12C renal; -12.8% (active) in the experiment with UO-31 renal; 6.61% (active) in the experiment on TK-10 renal; 0.236% (active) in the experiment with ACHN renal; 3.12% (active) in the experiment on CAKI-1 renal. In addition, the growth in the experiment on A498 renal was -55.8% (active); with CCRF-CEM leukemia, -1.17% (active); in the experiment with MOLT-4 leukemia it was 7.57% (active).

Turning to `CC1=C2[C@@H](CC1)[C@]1(C)O[C@@](C3CCNCC3)(C[C@H]1OC(=O)CO)[C@H]2OC(=O)/C=C/c1ccccc1`, the growth with EKVX NSCLC is 91.8%; in the experiment on SN12C renal it was 53.1%; in the experiment on UO-31 renal, 60.1%; with TK-10 renal it was 97.3%; in the experiment on ACHN renal, 47%; in the experiment on CAKI-1 renal, 49.1%. Also, the growth was 9.48% (active) in the experiment with A498 renal, 78.9% with CCRF-CEM leukemia and 78.1% in the experiment with MOLT-4 leukemia.

Regarding `C=CN(C(=O)N1CCN(c2cc3c(cc2F)c(=O)c(C(=O)O)cn3C2CC2)CC1)c1nc(-c2ccc(Cl)cc2)cs1`, the growth was 81.8% with EKVX NSCLC; 54.5% in the experiment with SN12C renal; 55.9% in the experiment with UO-31 renal; 70.5% in the experiment with ACHN renal; 2.83% (active) in the experiment with CAKI-1 renal; 56% in the experiment on A498 renal. The growth in the experiment on CCRF-CEM leukemia was 33.5%; in the experiment on MOLT-4 leukemia, 58.2%.

Turning to `Cc1cccc(-c2nc(C(C)C)sc2-c2ccnc(NCCCNS(=O)(=O)c3ccc(Cl)cc3)c2)c1`, the growth in the experiment with EKVX NSCLC was 78.4%; in the experiment with SN12C renal, 73%; with UO-31 renal, 75.3%; with TK-10 renal it was 80.1%; in the experiment on ACHN renal, 75.6%; in the experiment on CAKI-1 renal, 85%. In addition, the growth with A498 renal is 79%; in the experiment on CCRF-CEM leukemia, 68.4%; with MOLT-4 leukemia, 52.3%.

Source of the values: PubChem BioAssay (NCI).
